PMP22 txn: modulates PMP22 transcription in S16 Schwann cells. S16 Pmp22-F2sN Schwann cells, FLuc/NLuc coincidence luminescence, 24 h. AID 1508649. actives 2% (n = 43,000). Potency, µM (titrated, usually from 57.5 µM), hits mostly inhibitors; active = clear falling dose curves in both reporters; inconclusive = both reporters move, but less clearly or upward; inactive = either reporter flat; the % is the NLuc reporter signal
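qHTS, 1536-well. Cells seeded, compounds added by pin tool, 24 h 37C. Nano-Glo reagent 1 (lysis/FLuc), 10 min RT, read; Stop&Glo, 10 min RT, read NLuc.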
p53null 32C kill: p53 null cell cytotoxicity, permissive temperature; H1299-neo p53 null cells, ATP luminescence, 24 h, 32C; Potency, µM (titrated, usually from 46.1 µM), hits mostly cytotoxic; actives 0.62% (n = 55,000); AID 903; note: nearly all actives have a fitted effect of over 55% in size
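Luminescent ATP readout gave cell viability of p53-null H1299-neo cells after a 24 h compound exposure at the permissive 32C. Titrations ran up to 46 uM, and AC50s were fitted with the standard Hill equation.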
mTORC1 inh: mTORC1 pathway inhibition measured by phospho-rpS6 | Tsc2-/- p53-/- MEF, phospho-rpS6 immunofluorescence/PI, 24 h | Potency, µM (doses to about 38.3 µM), hits mostly inhibitors | actives 0.78% (n = 44,000); note: nearly all actives have a fitted effect of over 50% in size
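Read-out: phospho-S6 Alexa-488 intensity over PI intensity per well, scored as % active cells using thresholds from rapamycin (7.5 nM) and DMSO controls. Tsc2-/-, p53-/- MEFs exposed to compound for 24 h; PI cell count recorded as viability.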
S16 viability: toxic to S16 Pmp22-F2sN Schwann cells; S16 Pmp22-F2sN Schwann cells viability, CellTiter-Glo, 24 h; Potency, µM (top dose mostly 57.5 µM), hits mostly cytotoxic; actives 0.48% (n = 43,000); AID 1508642; note: nearly all actives have a fitted effect of over 65% in size
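S16 Pmp22-F2sN Schwann cells (500-1,000/well) in phenol-red-free DMEM with 10% FBS received 23 nL compound by pin tool for 24 h at 37 °C. Viability was then read as CellTiter-Glo luminescence after 15 min at room temperature.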
SKOV3 invasion: ovarian cancer metastasis inhibition, 3D TME model; actives 0.1% (n = 46,000); Potency, µM (titrated, usually from 45.8 µM), usual class: inhibitors; SKOV3ip1-GFP adhesion/invasion on 3D omental model, fluorescence; note: nearly all actives have a fitted effect of over 65% in size
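Primary human omental fibroblast/mesothelial 3D culture pre-formed 48 h. SKOV3ip1-GFP cells added with compounds (0.36-46 umol/L), incubated 2 h RT/16 h 37 C, fixed; GFP cells quantified at 488/509 nm.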
p53null 39C tox: p53 null cell cytotoxicity, nonpermissive temperature; H1299 p53-null (neo) cells, 39C, ATPlite viability, 24 h; Potency, µM (titrated, usually from 46.1 µM), actives largely listed as cytotoxic; actives 0.97% (n = 55,000); AID 904; note: nearly all actives have a fitted effect of over 50% in size
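Concentration-response (up to 46 uM) was run for 24 h at the nonpermissive 39C on H1299-p53A138V or H1299-neo cells. ATP content was measured with ATPlite luminescence. AC50 values were Hill-modeled after normalizing between DMSO and 100 uM tamoxifen killing.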
NLuc sat counter: NanoLuc enzyme inhibition artifact for PMP22 screen; shares compounds with PMP22 txn; Secreted NLuc enzyme (filtered S16 cell medium), Nano-Glo luminescence; Potency, µM (top dose mostly 57.5 µM), actives largely listed as inhibitors; actives 4% (n = 690)
NLuc Km ctr: inhibits NanoLuc under Km conditions, PMP22 counter-screen; secreted NLuc enzyme, coelenterazine luminescence, Km conditions; Potency, µM (titrated, usually from 57.5 µM), hits mostly inhibitors; actives 5% (n = 690); shares compounds with PMP22 txn; AID 1508639
FLuc counter: inhibits firefly luciferase, PMP22 counter-screen. Potency, µM (series often up to 57.5 µM), hits mostly inhibitors. purified P. pyralis FLuc, luminescence, 10 min. 690 tested, under 10 active. AID 1508640. shares compounds with PMP22 txn
Target sequence (P08659 whole entry, looked up): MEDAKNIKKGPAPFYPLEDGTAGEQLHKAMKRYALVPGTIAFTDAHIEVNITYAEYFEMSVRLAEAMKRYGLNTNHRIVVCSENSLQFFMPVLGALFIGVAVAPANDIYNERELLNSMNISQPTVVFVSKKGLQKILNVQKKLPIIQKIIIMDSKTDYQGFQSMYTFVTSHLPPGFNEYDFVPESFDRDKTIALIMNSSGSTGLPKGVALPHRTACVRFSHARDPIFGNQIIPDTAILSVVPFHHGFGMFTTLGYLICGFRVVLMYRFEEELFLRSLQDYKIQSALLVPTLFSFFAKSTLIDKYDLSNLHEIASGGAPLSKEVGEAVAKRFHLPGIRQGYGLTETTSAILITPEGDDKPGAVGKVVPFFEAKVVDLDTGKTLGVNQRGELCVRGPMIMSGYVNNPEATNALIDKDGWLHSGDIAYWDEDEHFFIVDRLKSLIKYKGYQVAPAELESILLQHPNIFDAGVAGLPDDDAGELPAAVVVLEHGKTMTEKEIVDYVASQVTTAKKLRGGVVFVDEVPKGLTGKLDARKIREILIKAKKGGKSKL
S16 viab conf: S16 Schwann cell cytotoxicity, confirmatory | shares compounds with PMP22 txn | S16 Schwann cells viability, CellTiter-Glo ATP luminescence, 24 h | Potency, µM (titrated, usually from 57.5 µM), usual class: cytotoxic | actives 7% (n = 690) | AID 1508641
PMP22 txn cnf: confirmation of modulators of PMP22 gene transcription in S16 cells | shares compounds with PMP22 txn | S16 Schwann cells Pmp22-F2sN, dual luciferase, 24 h | Potency, µM (top dose mostly 57.5 µM), usual class: inhibitors | actives 22% (n = 690) | AID 1508646; active = clear falling dose curves in both reporters; inconclusive = both reporters move, but less clearly or upward; inactive = either reporter flat; the % is the FLuc reporter signal
Hits are given with their value; 0 = inactive; ? = inconclusive; - = not tested or not shown. In the library only some 3% were active in any assay of this set; here they are far more common. Unless noted, calls come from the whole dose curve; as a rule, active = well fitted curve in the direction sought with a large enough effect; inconclusive = small, poorly fitted or top-dose-only effect, or another doubt; inactive = no such curve, though single readings can be large; an effect the other way counts as inactive or inconclusive.

SMILES	PMP22 txn	p53null 32C kill	mTORC1 inh	S16 viability	SKOV3 invasion	p53null 39C tox	NLuc sat counter	NLuc Km ctr	FLuc counter	S16 viab conf	PMP22 txn cnf
CC(C)NC(=O)c1ccc(-n2c(-c3ccccc3)cc3c2CCCC3)cc1	14µM	0	?	?	0	0	0	0	0	?	0
C[C@@]1(c2cc(-c3cncnc3)c(F)cc2F)CCSC(N)=N1	-	-	-	-	0	-	-	-	-	-	-
C[C@H]1O[C@@H](n2cc(F)c(=O)[nH]c2=O)[C@H](O)[C@H]1O	-	-	-	-	0	-	-	-	-	-	-
COC(=O)c1c(-c2ccc(Cl)cc2)noc1N1CCN(c2ccc(C)cc2C)CC1	10µM	0	0	?	0	?	0	0	0	?	19µM
CC(=O)N1CCN(c2ccc(OCc3nn(C)c(C)c3-c3cccc4c(CCCOc5cc(C)c(Cl)c(C)c5)c(C(=O)O)n(Cc5cccnc5)c34)cc2)CC1	-	-	-	-	0	-	-	-	-	-	-
CCN(C(=O)c1cc2c(s1)-c1ccccc1OC2)c1cccc(C(F)(F)F)c1	20µM	0	0	0	0	0	?	0	0	?	0
CCCNc1ncnc2onc(C)c12	0	0	0	?	0	0	-	-	-	-	-
CS(=O)(=O)c1ccc(-c2cnc(N)c(C(=O)Nc3ccccc3)n2)cc1	-	-	-	-	0	-	-	-	-	-	-
O=C(CCS(=O)(=O)c1nc(-c2ccc3c(c2)OCO3)cc(C(F)(F)F)n1)Nc1ccc(F)c(Cl)c1	13µM	?	0	?	?	?	0	?	0	0	?
CCC[C@H]1C[C@H](C(=O)N[C@@H]([C@@H]2O[C@@H](SC)[C@@H](O)[C@@H](O)[C@@H]2O)[C@H](C)Cl)N(C)C1	-	-	-	-	0	-	-	-	-	-	-
COc1nnc(-c2ccc(N3CCCCC3)c(NC(=O)c3ccc(Cl)cc3)c2)c2ccccc12	15µM	0	0	0	0	0	?	0	0	0	?
c1ccc(-c2nn3c(c2-c2ccnc4cc(OCCN5CCOCC5)ccc24)CCC3)nc1	-	-	-	-	0	-	-	-	-	-	-
Cc1cc(C)c(NC(=O)Cn2c(=O)oc3cc(S(=O)(=O)N4CCCCCC4)ccc32)c(C)c1	?	0	0	0	0	0	0	0	0	0	?
COc1ccc(OC)c(NC(=O)Cn2cnc3onc(-c4ccc(Cl)cc4)c3c2=O)c1	5.15µM	0	0	0	?	0	0	0	0	0	?
O=C(CSc1nc2ccsc2c(=O)n1-c1ccc(Br)cc1)NCc1ccc(Cl)cc1	12µM	0	?	0	0	0	0	0	0	0	?
O=C(NCCCN1CCN(c2ccccc2)CC1)c1ccc2nc(CCc3ccccc3)oc2c1	19µM	0	0	?	?	0	0	0	0	0	?
CC1CCN(c2cc(N3CCN(C)CC3)ccc2NC(=O)c2cc(C#N)c[nH]2)CC1	-	-	-	-	0	-	-	-	-	-	-
COc1ccc(C2CC(=O)N(CC(=O)Nc3cccc(C)c3C)c3ccccc3S2)cc1OC (centres undefined)	12µM	0	0	0	0	0	?	?	0	0	0
O=C(NCc1ccccc1)[C@H](Cc1ccccc1)NC(=O)[C@@H]1O[C@@H]1C(=O)NCCc1ccc(O)cc1	-	-	-	-	0	-	-	-	-	-	-
C[C@]1(c2nc3c(C(N)=O)cccc3[nH]2)CCCN1	-	-	-	-	0	-	-	-	-	-	-
CCOCCCn1c(=N)c(C(=O)NCC2CCCO2)cc2c(=O)n3cccc(C)c3nc21 (centres undefined)	16.3µM	0	0	0	0	0	0	0	0	0	?
Cc1cc(C)c(Nc2ncnc3c2cnn3C)c(C)c1	?	0	?	?	0	0	0	0	0	0	0
CCCCOc1ccc(C(C)NC(=O)c2cccc(Nc3nc4ccccc4n4nnnc34)c2)cc1 (centres undefined)	5.32µM	0	0	?	0	0	0	0	0	27.3µM	10.3µM
CC(C)OCCCNC(=O)c1ccc(-n2c(-c3ccccc3)cc3c2CCCC3)cc1	13µM	0	0	0	0	0	0	0	0	0	?
Cc1cc(Nc2ncc3c(n2)N(C)C(=O)N(c2cc(NC(=O)c4cccc(C(F)(F)F)c4)ccc2C)C3)n(C)n1	-	-	-	-	0	-	-	-	-	-	-
SMILES	PMP22 txn	p53null 32C kill	mTORC1 inh	S16 viability	SKOV3 invasion	p53null 39C tox	NLuc sat counter	NLuc Km ctr	FLuc counter	S16 viab conf	PMP22 txn cnf
CCCCn1c(=O)c2oc3ccccc3c2n(CC(=O)Nc2ccc(CC)cc2)c1=O	14µM	0	0	0	0	0	0	0	0	0	?
COC(=O)c1ccccc1NC(=O)CCS(=O)(=O)c1nc(-c2ccc3c(c2)OCO3)cc(C(F)(F)F)n1	14µM	0	0	0	0	?	0	0	0	0	19µM
O=C(C1CC1)N1CC[C@@H](Cn2c(-c3ccc(-c4ccc5occc5c4)cc3)nc3cnccc32)C1	-	-	-	-	0	-	-	-	-	-	-
CCOC(=O)c1ccc(N2C(=O)c3n[nH]c(-c4ccco4)c3C2c2ccc(O)c(OC)c2)cc1 (centres undefined)	11µM	0	?	0	0	?	?	?	0	0	19µM
CC(C)c1nn(-c2c(Cl)cccc2Cl)c2nc(Cc3ccc(OCCO)cc3)[nH]c(=O)c12	-	-	-	-	0	-	-	-	-	-	-
COc1ccc(-n2nc3c(N4CCCC(C(=O)NCc5ccccc5C)C4)nnc(C)c3c2C)cc1 (centres undefined)	13µM	?	5.2µM	25µM	?	16µM	0	0	0	22µM	?
CCCCn1c(=O)c2oc3ccccc3c2n(CC(=O)Nc2cc(C)ccc2C)c1=O	?	0	0	0	0	0	-	-	-	-	-
Cc1c(C(=O)OCCOc2ccccc2)[nH]c2c1C(=O)CC(c1ccccc1)C2 (centres undefined)	?	0	?	?	0	?	-	-	-	-	-
Cc1ccc(C(=O)c2cc(O)c(O)c([N+](=O)[O-])c2)cc1	-	-	-	-	0	-	-	-	-	-	-
CCOc1ccc(-c2c(C)nn3c(C)c(C(=O)NCC(C)c4ccccc4)cnc23)cc1OCC (centres undefined)	17µM	0	0	0	0	0	?	?	0	0	?
CCOc1ccccc1N(CC)C(=O)c1cc2c(=O)n(CC)c3ccccc3c2s1	?	0	0	0	0	?	-	-	-	-	-

Source: PubChem (National Center for Advancing Translational Sciences (NCATS))
